The list is not random: actives were taken first. Their share in the collection is about 12%.
L3MBTL1 block – L3MBTL1 (human) inhibition; Q9Y468; AlphaScreen L3MBTL1–H3K9me1 peptide binding; Potency, µM (titrated, usually from 57.1 µM), for the others: at the highest dose activity, negative = inhibition, usual class: inhibitors; 230,000 tested, 0.66% active; AID 485360; note: % is set by controls: 0 for no effect and ±100 for the full control effect; nearly all actives have a fitted effect of over 60% in size
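First, the protein-peptide complex forms for 30 min at room temperature (L3MBTL1 50 nM, biotinylated H3K9me1 peptide 75 nM). Next, compounds are pin-transferred and incubated 30 min. Finally, AlphaScreen beads are added and read after 30 min.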
Sfp inh – blocks B. subtilis Sfp PPTase activity; Q9F4F7; Biochemical Sfp PPTase activity, qHTS; Potency, µM, inactives show largest response in the series, negative = inhibition, actives largely listed as inhibitors; 310,000 tested, 3.5% active; AID 1490;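 note: the enzyme is Sfp with the accession as filed and its product quenches rhodamine fluorescence; 0% = enzyme reaction without inhibitor and -100% = no enzyme wells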
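Sfp 15 nM + cpd, 15 min RT; start w/ rhodamine-CoA 5 uM, BHQ-2-YbbR 12.5 uM (final); 50 mM Hepes pH 7.6, 10 mM MgCl2, 0.01% NP-40, 0.01% BSA; read 525/598 nm at 0 and 30 min.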
HP1b chromo inh – HP1-beta chromodomain-methylated histone interaction inhibition. P83916. AlphaScreen HP1-beta / biotin-H3K9me3 peptide binding. Potency, µM (titrated, usually from 114 µM), without a hit: top-dose activity change, negative = inhibition, most hits filed as inhibitors. 390,000 tested, 0.56% active; note: nearly all actives have a fitted effect of over 70% in size
Target sequence (P83916 whole entry, looked up): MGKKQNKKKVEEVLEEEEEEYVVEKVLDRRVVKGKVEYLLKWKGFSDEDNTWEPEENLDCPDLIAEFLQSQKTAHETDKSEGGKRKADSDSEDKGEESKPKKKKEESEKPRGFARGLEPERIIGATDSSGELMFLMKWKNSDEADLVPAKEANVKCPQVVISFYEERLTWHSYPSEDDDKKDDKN
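HP1-beta protein (50 nM final) preincubated 30 min at room temperature with biotinylated H3(1-18)K9me3 peptide (50 nM) in PBS pH 7.4, 0.01% Tween-20, then compound added for 30 min. AlphaScreen streptavidin donor/nickel chelate acceptor beads (10 ug/mL final), 30 min dark, luminescence read.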
G9a inh – inhibitors of human histone lysine methyltransferase G9a; Q96KQ7; G9a H3K9 monomethylation, AlphaScreen, 2 h; Potency, µM (series often up to 102 µM), inactives show top-dose activity, negative = inhibition, actives largely listed as inhibitors; 350,000 tested, 8.8% active; AID 504332; note: % is set by controls: 0 for no effect and ±100 for the full control effect; nearly all actives have a fitted effect of over 75% in size
Target sequence (Q96KQ7 913-1193 limits assumed): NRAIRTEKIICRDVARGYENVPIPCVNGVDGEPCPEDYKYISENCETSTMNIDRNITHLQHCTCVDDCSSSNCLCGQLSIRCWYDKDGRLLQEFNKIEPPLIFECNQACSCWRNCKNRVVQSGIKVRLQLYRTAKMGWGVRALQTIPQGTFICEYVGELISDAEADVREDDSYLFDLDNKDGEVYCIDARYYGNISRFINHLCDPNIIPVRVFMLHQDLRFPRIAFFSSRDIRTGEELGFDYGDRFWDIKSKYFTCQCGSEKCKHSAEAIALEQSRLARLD
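Methyltransferase reactions run at room temperature for 2 h (20 nM enzyme, 500 nM biotin-H3K9 peptide, 20 uM SAM) after a 15 min compound preincubation; product detected by AlphaScreen beads and anti-H3K9me1 antibody.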
BAZ2B block – inhibitors of human BAZ2B bromodomain; Potency, µM (highest dose often 114 µM), for the others: at the highest dose activity change, negative = inhibition, hits mostly inhibitors; AlphaScreen BAZ2B-H3K14Ac peptide displacement; Q9UIF8; AID 504333; 360,000 tested, 4.4% active; note: % is set by controls: 0 for no effect and ±100 for the full control effect; nearly all actives have a fitted effect of over 60% in size
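Inhibition is scored as reduced AlphaScreen emission. The BAZ2B/b-H3(5-23)K14Ac complex (50 nM each) in PBS pH 7.4, 0.01% Tween-20 meets compound (up to 110 uM) for 30 min at RT before bead addition.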
JMJD2A Tudor – inhibitors of human JMJD2A Tudor domain; AID 504339; AlphaScreen JMJD2A-Tudor / H3K4me3 peptide binding; Potency, µM (top dose mostly 114 µM), inactives show at the top dose activity change, negative = inhibition, actives largely listed as inhibitors; O75164; 390,000 tested, 4.4% active; note: % is set by controls: 0 for no effect and ±100 for the full control effect; nearly all actives have a fitted effect of over 50% in size
An asterisk follows results filed as active; u = inconclusive; x = not tested or not shown; [ ] = another dose, or the depositor's remark. Calls come from the whole dose curve; as a rule, active = well fitted curve in the direction sought with a large enough effect; inconclusive = small, poorly fitted or top-dose-only effect, or another doubt; inactive = no such curve, though single readings can be large; an effect the other way counts as inactive or inconclusive. Potency is the fitted concentration of half-maximal effect.

SMILES	L3MBTL1 block	Sfp inh	HP1b chromo inh	G9a inh	BAZ2B block	JMJD2A Tudor
S=C(NNC(=S)Nc1ccccc1)Nc1ccccc1	x	50µM*	u	0.35µM*	-35%	-33%
COc1cccc(N=CC=C2OC(C)(C)C(C)(C)O2)c1	x	-9%	38%	35µM*	1%	-20%
CCc1cc2c(nc1CC)CCN(CC/C(C)=N/O[C@@H](C)c1cn([C@H](CO)Cc3ccccc3)nn1)C2	x	-1%	x	x	x	x
CC(=O)c1cccc(OCc2cc(C(=O)N(C)Cc3ccc(C)o3)no2)c1	x	25µM*	u	x	-24%	79µM*
CC1CCN(c2oc(-c3ccccc3Cl)nc2C#N)CC1	u	u	u	10µM*	10µM*	u
CN1CCN(c2cc(-c3ccc(N(C)C)cc3)ncn2)CC1	x	-1%	x	x	x	x
O=C(Cc1ccccc1)Nc1cccc(-c2cn3cccnc3n2)c1	x	x	20%[57 µM]	-11%[59 µM]	-6%	-10%
CCN(CC)c1ccc(C(=O)Nc2cccc(F)c2)cc1	x	17%	19%	-13%[59 µM]	-7%	-17%
CN(C)c1ccc(/C(=N\O)C(F)(F)F)cc1	11%	4%	-3%	-8%[59 µM]	9%	-33%
CC[C@@H]1C=C(C(=O)O)[C@H](c2ccc(Br)cc2)N1S(=O)(=O)c1ccc(C)cc1	-4%	x	50%	x	x	1%
Cc1nc(-n2nc(C)c(CCC(C)C)c2C)sc1C(=O)Nc1cccc(Cl)c1C	x	x	31%	14µM*	u	-10%
Cc1c(OC(=O)c2ccc([N+](=O)[O-])cc2)c2c(c[n+]1C)COC(C)(C)OC2	7%	-33%	-3%	x	u	50µM*
CCN1/C(=C/C(=O)c2ccco2)Sc2ccccc21	28%	50µM*	69%	u	u	-3%
O=C(NC1CCCCC1)N(Cc1nc2ccccc2c(=O)[nH]1)C1CCCCC1	11%	-25%	19%	28µM*	u	-5%
CC(C)Nc1nc(NC(C)C)nc(C(=O)OCCO)n1	x	-16%	30%	u	35µM*	50µM*
O=C(Nc1cc(Cl)ccn1)C1(c2ccccc2)CC1(Cl)Cl (stereo unspecified)	13%	21%	60%	73%	13%	3%
CC/C=C(\NC(C)=O)c1ccccc1	-3%	x	37%	-9%[0.501 µM]	-2%	-14%
Cc1cc(N2CCN(C)CC2)ccc1NC(=O)c1cccc(S(=O)(=O)N2CCc3ccccc3C2)c1	12%	-18%	u	28µM*	u	-35%
CCCCOCCOCCOCc1cc2c(cc1CCC)OCO2	x	25%	x	20%[59 µM]	x	x
C[n+]1nc(Nc2ccccc2)sc1-c1ccc(C(=O)O)cc1	x	10%	x	-5%[12.7 µM]	0%	x
CN(Cc1ccccc1)C(=O)[C@H]1CCC(=O)N1Cc1ccco1	x	u	43%	45µM*	-22%	-5%
COc1ccc(Oc2ncc3ncc(=O)n(Cc4ccc(F)cc4)c3n2)cc1	x	7%	x	-5%[12.7 µM]	x	x
COC(=O)C1=C(C)N(CCc2ccccc2)C(=O)/C1=C\c1ccco1	u	50µM*	-59%	32µM*	35µM*	40µM*
COCCn1nnnc1C(c1ccc(Cl)cc1)N1CCSCC1 (stereo unspecified)	-7%	-6%	23%	50µM*	u	-34%
Cc1c(CCC(=O)NCCCn2ccnc2)c(=O)oc2c(C)c3occ(C(C)(C)C)c3cc12	x	-16%	5%	x	25µM*	u
SMILES	L3MBTL1 block	Sfp inh	HP1b chromo inh	G9a inh	BAZ2B block	JMJD2A Tudor
COc1ncc2nc(-c3cn(C)c4ccccc34)c(=O)n(-c3ccccc3)c2n1	x	8%	x	4%[0.501 µM]	x	x
N#Cc1cc([N+](=O)[O-])cnc1N(CCO)CCO	2%	12%	26%	7.1µM*	-2%	-6%
CC1=C(C)CC(C(=O)Nc2ccc3c(c2)OCO3)C(C(=O)O)C1 (stereo unspecified)	-5%[11.4 µM]	-8%	37%	-28%	u	-18%
COc1ccccc1N1CCN(C(=O)C(C)CS(=O)(=O)c2ccc3c(c2)NC(=O)CS3)CC1 (stereo unspecified)	x	10%	38%	u	56µM*	21%
CN1C(=O)C(=O)/C(=C(/O)c2ccccc2)C1c1ccccc1 (stereo unspecified)	0%	11%	21%	u	-4%	-22%
C[C@@H](NC(=O)[C@@H]1Cc2ccccc2CN1C(=O)OC(C)(C)C)C(=O)NCC1CCCO1 (stereo partly specified)	x	18%	56%	3%	0%	-11%
Cc1ccc(S(=O)(=O)N2CCN(CCC#N)CC2)cc1	u	79µM*	45µM*	7.1µM*	20µM*	3.5µM*
CS(=O)(=O)c1cccc(-c2nnc(NC(=O)c3ccc4ncsc4c3)o2)c1	-8%	x	27%	u	4%	u
Cc1cc(C)c(S(=O)(=O)N2CCCC(C(=O)NC3CC3)C2)c(C)c1 (stereo unspecified)	x	21%	30%	x	-10%	-5%
O=C1c2cccc3cccc(c23)C(=O)N1OS(=O)(=O)c1ccccc1	-5%	-9%	4%	27%[59 µM]	7%	-23%
Cc1ccccc1N=C1NC(=O)/C(=C/c2cccn2C)S1	u	3%	u	45µM*	u	40µM*
CCN=C1S/C(=C\c2cc(Cl)c(OC)c(OC)c2)C(=O)N1CC	x	8%	4%	-12%	-3%	14%
Cc1nc2ccc(C(=O)O)cc2c2c1CC(CN)O2 (stereo unspecified)	8%	1%	1%	79µM*	-11%	u
COc1ccc(OC)c(NC(=O)CS(=O)(=O)Cc2ccccc2)c1	x	5%	31%	x	-8%	-4%
COc1ccc(C2=CC(=O)OC3(CCCC3)O2)cc1	x	2%	19%	45µM*	u	1%
Cc1ccc(-c2csc(=Nc3cccnc3)n2CCCN2CCCC2=O)cc1C	-7%	-5%	u	-21%[59 µM]	u	u
COc1ccccc1Nc1n[nH]c(=S)s1	-11%	79µM*	22µM*	1.3µM*	20µM*	4µM*
COCCN(Cc1cccs1)S(=O)(=O)c1ccc(-c2ccc(=O)[nH]n2)s1	x	7%	7%	x	-20%	-27%
COc1ccc(C(=O)NNC(=S)NC(=O)c2cccc([N+](=O)[O-])c2)cc1	x	x	6%	x	x	-17%
COc1cccc(CNC(=O)c2ccccc2-c2ccccc2)c1	x	-8%	44%	x	-3%	1%
COc1ccc(CCNC(=O)c2cc(-c3ccc(Cl)cc3)on2)cc1OC	x	x	26%	-6%[59 µM]	3%	-25%
CCc1nnc(NC(=O)c2ccc(Cl)nc2)s1	-2%	6%	24%	u	-27%	-11%

Assay outcomes as filed in PubChem.
